Records with an inconclusive call do not appear. Activity calls are given as the source filed them. The calls were made as follows, unless noted: active = hit-call score of the fitted dose curve at least 0.9, where 1 is the maximum; inconclusive = response in the unintended direction; inactive = score below 0.9.
system: not listed separately; assay: CCTE_Deisenroth_AIME_384WELL_CTox_Active: Cytotoxicity Assessment (CTOX) in CCTE's 384-well Estrogen Receptor Transactivation Assay with AIME metabolic competence (metabolism positive), Deisenroth Lab (AID 2284037);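 also: chemicals first conditioned 2 h by alginate-bound induced rat liver S9 before cells; activity means signal loss indicating cell death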
Procedure, shortened: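 Chemicals pre-incubated 2 hours with alginate-immobilised phenobarbital/beta-naphthoflavone-induced male Sprague Dawley rat liver S9, then conditioned medium applied 24 hour to VM7Luc4E2 cells. Viability by fluorogenic protease substrate; 10-point series 0.002 - 200 uM.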

SMILES	outcome	AC50
CCCCC(CC)CO (stereo not given)	inactive	–
C/C=C/c1ccc(OC)cc1	inactive	–
NC=O	inactive	–
CC(=O)O	inactive	–
CC(C)NCC(O)c1ccc(O)c(O)c1 (stereo not given)	–	106 µM (active)
CC1=C(C)S(=O)(=O)CCS1(=O)=O	–	172 µM (active)
Nc1nc(=S)c2[nH]cnc2[nH]1	inactive	–
Oc1ccccc1O	–	100 µM (active)
CCOCCOCCO	inactive	–

biological target: Estrogen receptor (Homo sapiens) (UniProt P03372); assay: CCTE_Deisenroth_AIME_384WELL_LUC_Inactive: CCTE's 384-well Estrogen Receptor Transactivation Assay without AIME metabolic competence (ERTA luciferase; metabolism negative), Deisenroth Lab (AID 2284038);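 also: VM7Luc4E2 breast cells given medium preincubated 2 h with S9-free microspheres; hits raise estrogen receptor luciferase signal so potencies reflect agonists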
Sequence (P03372 whole entry, looked up): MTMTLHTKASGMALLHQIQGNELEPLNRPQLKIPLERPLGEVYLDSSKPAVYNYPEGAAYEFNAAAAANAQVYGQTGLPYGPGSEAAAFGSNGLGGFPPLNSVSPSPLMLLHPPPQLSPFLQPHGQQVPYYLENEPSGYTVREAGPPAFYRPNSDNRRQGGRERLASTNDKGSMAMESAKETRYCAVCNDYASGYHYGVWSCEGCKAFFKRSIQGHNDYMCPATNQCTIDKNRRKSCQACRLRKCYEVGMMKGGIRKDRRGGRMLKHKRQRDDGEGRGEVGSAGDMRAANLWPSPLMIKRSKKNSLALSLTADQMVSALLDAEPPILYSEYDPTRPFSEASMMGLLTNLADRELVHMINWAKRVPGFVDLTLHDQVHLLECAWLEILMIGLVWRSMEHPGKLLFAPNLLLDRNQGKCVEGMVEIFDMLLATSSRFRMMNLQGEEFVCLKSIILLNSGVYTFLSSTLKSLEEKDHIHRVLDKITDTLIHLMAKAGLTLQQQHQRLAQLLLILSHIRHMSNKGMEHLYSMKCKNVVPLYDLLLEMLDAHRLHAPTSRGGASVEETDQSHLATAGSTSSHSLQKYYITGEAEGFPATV
Procedure, shortened: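 Chemicals (10-point series, 0.002 - 200 uM) were incubated 2 hours with alginate-water microsphere lids lacking S9, then the conditioned medium was transferred to VM7Luc4E2 breast cells for 24 hour. Luciferase induction was read by bioluminescence, fitted upward relative to 17beta-estradiol.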

SMILES	outcome
CCCCCCC(CCCCCCCCCCC(=O)OCC(COC(C)=O)OC(C)=O)OC(C)=O (stereo not given)	inactive
COC(=O)CCC(=O)OC	inactive
NC1CCCCC1	inactive

system: not listed separately; assay: CCTE_Deisenroth_AIME_384WELL_CTox_Inactive: Cytotoxicity Assessment (CTOX) in CCTE's 384-well Estrogen Receptor Transactivation Assay without AIME metabolic competence (metabolism negative), Deisenroth Lab (AID 2284039);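 also: cell viability via live-cell protease substrate cleaved to fluorescent probe; cells exposed 24 h to medium preincubated 2 h with alginate-water beads without S9; loss of fluorescence signal means loss of viability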
Procedure, shortened: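 VM7Luc4E2 cells, metabolism-negative arm: test chemicals (0.002–200 uM, 10 points) pre-incubated 2 h with alginate-water microspheres, then medium transferred to cells for 24 h. Viability read as protease-substrate cleavage to fluorescent probe; loss-of-signal, bidirectional fitting.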

SMILES	outcome	AC50
CCCCC(CC)CO (stereo not given)	inactive	–
C/C=C/c1ccc(OC)cc1	inactive	–
CCCCCCC(CCCCCCCCCCC(=O)OCC(COC(C)=O)OC(C)=O)OC(C)=O (stereo not given)	inactive	–
CCCCCCC(C=O)=Cc1ccccc1	inactive	–
NC=O	inactive	–
CC(=O)O	inactive	–
CC(C)NCC(O)c1ccc(O)c(O)c1 (stereo not given)	–	100 µM (active)
CC1=C(C)S(=O)(=O)CCS1(=O)=O	–	100 µM (active)
Nc1nc(=S)c2[nH]cnc2[nH]1	inactive	–
Oc1ccccc1O	–	51.8 µM (active)
O=C1O[C@H]([C@H](O)CO)C(O)=C1O	inactive	–
Cc1occc(=O)c1O	inactive	–
CCOCCOCCO	inactive	–
O=C(O)c1cccnc1	inactive	–

biological target: Estrogen receptor (Homo sapiens) (UniProt P03372); assay: CCTE_Deisenroth_AIME_384WELL_LUC_Shift: CCTE's 384-well Estrogen Receptor Transactivation Assay with AIME metabolic competence data shift (ERTA luciferase; difference in metabolism positive and negative), Deisenroth Lab (AID 2284041; active = hit-call score of the fitted dose curve at least 0.9, where 1 is the maximum; inactive = score below 0.9;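 also: shift is response with S9 minus without S9 so positive means metabolism raised ER signal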)
Procedure, shortened: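 Chemicals (0.002–200 uM, 10 points) pre-incubated 2 h with alginate-encapsulated induced male Sprague Dawley rat liver S9 or S9-free, then medium applied 24 h to VM7Luc4E2 cells; luciferase. Endpoint is per-concentration difference, S9-positive minus negative.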

SMILES	outcome
CCCCCCC(CCCCCCCCCCC(=O)OCC(COC(C)=O)OC(C)=O)OC(C)=O (stereo not given)	inactive
COC(=O)CCC(=O)OC	inactive
CC1=C(C)S(=O)(=O)CCS1(=O)=O	inactive
NC1CCCCC1	inactive
Nc1nc(=S)c2[nH]cnc2[nH]1	inactive

system: DIO2 (gene 1734); assay: CCTE_GLTED_hDIO2: CCTE's human Deiodinase 2 (DIO2) Inhibition Assay, Great Lakes Toxicology and Ecology Division (GLTED) Lab (AID 2284050)
Procedure, shortened: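 In this cell-free test, chemicals are exposed to human deiodinase type 2 for 3 hours. Released iodide is determined spectrophotometrically via the Sandell-Kolthoff method, and signal loss relative to DMSO is fitted.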

SMILES	AC50	outcome
O=Cc1ccccc1C=O	46.6 µM (active)	–
CCCCCCCCCCCCCCOS(=O)(=O)O	36.9 µM (active)	–
O=C(Oc1ccccc1)c1cccc(C(=O)Oc2ccccc2)c1	42.3 µM (active)	–
CC(=O)O[C@]1(C(C)=O)CC[C@H]2[C@@H]3C=C(Cl)C4=CC(=O)[C@@H]5C[C@@H]5[C@]4(C)[C@H]3CC[C@@]21C	–	inactive
CCCCCCC(C=O)=Cc1ccccc1	15.2 µM (active)	–
Cc1ccc(-c2cc(C(F)(F)F)nn2-c2ccc(S(N)(=O)=O)cc2)cc1	156 µM (active)	–
Cc1c(C)c2c(c(C)c1O)CCC(C)(COc1ccc(CC3SC(=O)NC3=O)cc1)O2 (stereo not given)	70.1 µM (active)	–
S=c1[nH]c2ccccc2s1	53.4 µM (active)	–
CCN(CC)CCOc1ccc(C(=C(Cl)c2ccccc2)c2ccccc2)cc1	53.3 µM (active)	–

Reference: PubChem BioAssay (EPA / NIEHS)
